Bioassay records from PubChem BioAssay.
The list is not random: actives were taken first. Their share in the collection is about 19%.
KB-3-1 tox – qHTS assay for MDR1-selective chemotherapeutics: Primary screen using the parental adenocarcinoma cell KB-3-1; Potency, µM (series often up to 46.1 µM), actives largely listed as cytotoxic; KB-3-1 viability, CellTiter-Glo ATP luminescence, 72 h; AID 1347075, 2019; 400,000 compounds, 1.4% hits; further: nearly all actives have a fitted effect of over 60% in size
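Parental KB-3-1 adenocarcinoma cells in phenol-red-free DMEM with 10% FBS were pin-treated with compounds at several concentrations, incubated 72 h at 37 °C, and viability read by CellTiter-Glo luminescence; concentration-effect curves were fitted after normalization.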
TDP1 cell noCPT – qHTS for Inhibitors of human tyrosyl-DNA phosphodiesterase 1 (TDP1): qHTS in cells in absence of CPT. DT40 Tdp1-/- hTDP1 cells, no CPT, ATP luminescence, 48 h. Potency, µM (highest dose often 46.2 µM), inactives show at the top dose activity change, negative = growth inhibition, usual class: inhibitors. 420,000 compounds, 15% hits; further: nearly all actives have a fitted effect of over 55% in size
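Chicken DT40 Tdp1-/- cells stably complemented with human TDP1 were seeded at 400 cells/well with DMSO in place of 20 nM camptothecin. After compound pinning, cells grew at least 48 hr at 37 °C; viability read by CellTiter-Glo luminescence.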
KB-V1 MDR tox – qHTS assay for MDR1-selective chemotherapeutics: Primary screen using the drug-selected MDR subline cells KB-V1; KB-V1 MDR cells viability, CellTiter-Glo, 72 h; 400,000 compounds, 3.4% hits; Potency, µM (titrated, usually from 46.1 µM), hits mostly cytotoxic; further: nearly all actives have a fitted effect of over 60% in size
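Readout: CellTiter-Glo luminescence, 10 min after addition. Cells: KB-V1 MDR subline, 72 h at 37 degrees C with compound. Analysis: corrected, normalized data fitted to concentration-effect curves.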
DT40 TDP1 CPT – qHTS for Inhibitors of human tyrosyl-DNA phosphodiesterase 1 (TDP1): qHTS in cells in presence of CPT; chicken DT40 Tdp1-/-;hTDP1 cells + 20 nM CPT, ATP luminescence, 48 h; Potency, µM (series often up to 46.2 µM), without a hit: top-dose activity change, negative = growth inhibition, most hits filed as inhibitors; 420,000 compounds, 12% hits; AID 686979, 2013; further: nearly all actives have a fitted effect of over 55% in size
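Chicken DT40 Tdp1-/- cells complemented with human TDP1, 400 cells/well, exposed to compounds plus 20 nM camptothecin for at least 48 h at 37 C; viability read as ATP content by CellTiter-Glo luminescence.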
HT1080 IDH1KD tx – qHTS for induction of synthetic lethality in tumor cells producing 2HG: qHTS for the HT-1080-IDH1KD cell line | 360,000 compounds, 2% hits | HT-1080 IDH1 knockdown viability, ATP luminescence, 48 h | Potency, µM (highest dose often 46.1 µM), for the others: at the highest dose activity, negative = toxicity, most hits filed as cytotoxic;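 further: 0% = DMSO wells and -100% = cell-free medium wells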
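Using the IDH1-knockdown HT-1080 line run in the same batch and compound series as the NT line, viability after 48 h at 37 °C was determined by CellTiter-Glo luminescence and expressed as % activity.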
HT1080-NT tox – qHTS for induction of synthetic lethality in tumor cells producing 2HG: qHTS for the HT-1080-NT fibrosarcoma cell line. HT-1080-NT fibrosarcoma viability, CellTiter-Glo ATP luminescence, 48 h. Potency, µM (series often up to 46.1 µM), inactives show top-dose activity, negative = less viability, usual class: cytotoxic. 360,000 compounds, 1.6% hits. AID 686970, 2013;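 further: NT is the 2HG producing partner of a matched IDH1 knockdown line; 0% = DMSO-treated cells and -100% = media-only wells without cells; nearly all actives have a fitted effect of over 55% in size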
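750 cells/well, RPMI + 5% FBS; 2 h settle, compound pin-transfer, 48 h at 37 degrees C. CellTiter-Glo 10 min RT, luminescence. Normalized to DMSO and media-only wells.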
An asterisk follows results filed as active; i = inactive; u = inconclusive; x = not tested or not shown. The call rests on the fitted dose curve; in most records, active means well fitted curve in the direction sought with a large enough effect; inconclusive means small, poorly fitted or top-dose-only effect, or another doubt; inactive means no such curve, though single readings can be large; an effect the other way counts as inactive or inconclusive. Unless noted, on the % scale 0 is the no-effect control and ±100 the full control effect; potency means the concentration at half of the fitted maximal effect.

SMILES	KB-3-1 tox	TDP1 cell noCPT	KB-V1 MDR tox	DT40 TDP1 CPT	HT1080 IDH1KD tx	HT1080-NT tox
Clc1ccc2c(c1)C=Nc1c(NCc3ccccc3)ncnc1O2	i	-12%	i	-17%	-1%	0%
COc1ccc(CNc2ncnc3onc(-c4ccc(F)cc4)c23)cc1	i	29µM*	u	21µM*	x	x
COc1ccc(OC)c(NC(=O)c2c(NCc3cccs3)sc3c2CCCCC3)c1	i	u	i	23µM*	x	x
CN1CCN(Cc2nc3ccccc3c(=O)n2CC#N)CC1	i	0%	i	0%	7%	3%
Cc1cc(Nc2sc(C(=O)c3ccc(F)cc3)c(N)c2C(=O)Nc2ccc(F)cc2)ccc1Cl	u	3.7µM*	u	12µM*	x	x
CCOc1ccc(-c2nonc2NC(=O)c2oc3ccc(F)cc3c2C)cc1	u	0.82µM*	i	0.92µM*	x	x
Cc1ccc(CN2CCN(/N=C/C=C/c3ccccc3[N+](=O)[O-])CC2)cc1	i	21µM*	i	16µM*	-9%	-14%
CCC1=Nc2cc(C(=O)O)ccc2Sc2ccccc21	i	-9%	i	0%	2%	0%
COC(=O)c1ccc(CS(=O)(=O)c2ccc(C)cc2)o1	i	8%	i	u	-3%	0%
CCCCCCC(NC(=O)Cc1ccc2ccccc2c1)C(=O)O (centres undefined)	i	-20%	i	1%	-15%	-8%
COc1ccc(CN(C)S(=O)(=O)c2nnc(NC(=O)C(C)C)s2)cc1OC	u	10µM*	i	12µM*	x	x
NC(=O)COc1ccccc1	i	-4%	i	2%	4%	1%
CN(C)c1cccc(C(=O)n2cc(C(=O)c3cc(F)ccc3O)cn2)c1	i	u	i	-2%	-8%	-3%
Cc1cc(C(=O)N2CC=C(c3ccccc3)CC2)c2ccccc2n1	u	0.92µM*	1.5µM*	0.58µM*	1.6µM*	u
Cc1cc(C)c2cc(C#N)c(NCCNC(=S)NCCCN3CCOCC3)nc2c1	i	u	i	u	0%	-1%
Cc1cccnc1Sc1c([N+](=O)[O-])ncn1C	i	2%	i	-10%	u	0%
COc1cc(Cn2c3ccc(NC(=O)CC(C)C(F)(F)F)cc3c(=O)n2C)ccc1F (centres undefined)	i	16µM*	i	u	0%	8%
Cc1ccc(S(=O)(=O)c2cc3c(=O)n4ccccc4nc3n(C3CCCCC3)c2=N)cc1	i	21µM*	i	u	2%	-7%
CCCCCNC(=O)C(c1cccc2ccccc12)n1c(=O)c(-c2cc3ccccc3[nH]2)nc2ccccc21 (centres undefined)	i	u	i	u	-14%	-8%
CN(C)Cc1ccccc1-c1ccc2ncnc(N(C)C)c2c1	x	-16%	x	u	x	x
O=C(CN(Cc1ccccc1)S(=O)(=O)c1ccccc1)N/N=C/c1ccc([N+](=O)[O-])cc1	i	-26%	2.1µM*	-6%	-30%	-27%
CCc1ccc(-c2cnc3nc[nH]c(=O)c3n2)cc1	i	u	i	1%	19%	15%
O=C(Nc1ccc(-c2cccc(F)c2)cc1)C1CCCN(Cc2ccccn2)C1 (centres undefined)	x	23µM*	x	21µM*	-25%	-3%
CC(C)(C)CN1CCN(Cc2nc(-c3ccc(F)cc3)cs2)CC1CCO (centres undefined)	u	21µM*	u	16µM*	u	u
Cc1cc(C)cc(NC(=O)c2ccc(NC(=O)c3ccco3)cc2)c1	i	u	u	21µM*	-17%	1%
SMILES	KB-3-1 tox	TDP1 cell noCPT	KB-V1 MDR tox	DT40 TDP1 CPT	HT1080 IDH1KD tx	HT1080-NT tox
O=C(C[C@H]1CC[C@H](NC(=O)C2CCOCC2)[C@@H](CO)O1)NCc1ccncc1	i	1%	i	4%	20%	21%
COc1cc(C(C)=O)ccc1OC(=O)c1cc2cccc(OC)c2oc1=O	i	19%	i	-1%	0%	-7%
O=C1C(=O)c2ccc(-c3ccccc3)cc2-c2ccccc21	4.1µM*	2.6µM*	3.7µM*	0.92µM*	3.3µM*	3.7µM*
Cc1cccc(-n2ncc3c(N4CCN(CCO)CC4)ncnc32)c1	i	u	i	u	x	x
CCN(c1cccc(C)c1)S(=O)(=O)c1ccc2c(c1)CCCN2C(C)=O	i	u	u	-28%	-16%	-18%
COc1cc(C2Nc3ccccc3C(=O)N2Cc2ccco2)ccc1O (centres undefined)	i	u	i	u	x	x
COc1ccccc1Nc1nn2c(=O)c3ccc(C(=O)NCCc4ccccc4)cc3nc2s1	x	2.9µM*	x	2.3µM*	x	x
Cc1ccc(CNC(=O)c2sc3ncnc(N(C)C4CCCCC4)c3c2C)cc1	u	26µM*	i	u	x	x
O=C(Cn1ncn2c(cc3ccccc32)c1=O)NCCc1cccs1	i	25%	i	-20%	3%	7%
O=C(CNS(=O)(=O)c1ccccc1)NCC(=O)OCc1ccc(Br)cc1	i	u	i	21µM*	11%	3%
FC(F)(F)c1nc(-c2cccnc2)ncc1-c1nnnn1-c1ccccc1	i	16µM*	i	u	-14%	-3%
CC1CN(C(=O)CCC(=O)NCc2ccc(F)cc2)c2ccccc2S1 (centres undefined)	i	-13%	i	-22%	13%	11%
CCOC(=O)C(C)N1N=C(/C=C/c2ccc(OC)cc2)CCC1=O (centres undefined)	i	13µM*	i	u	4%	1%
CC1(C(=O)NCC2CC2)Cc2c(-c3ccc4c(c3)OCO4)ccnc2O1 (centres undefined)	15µM*	5.2µM*	u	4.6µM*	u	u
Cc1ccc(C)c(N(C)C(=O)CCNC(=O)Cn2cnc3ccccc3c2=O)c1	i	u	i	u	x	x
